# Measurements: publication PMC12136788
# Positions count from the first letter of the chain named. Over roughly 5,800 sequences, “enrichment r” has its median near 0.54; the highest 2% begin near 16. The sample holds the highest values, similar sequences and a random draw of the others, so the mix is not that of the screen.
# B1: chr2:205797254:205797461:+|3pUTR|ENSG00000118257|msi1|total|mutant (ssRNA)
# RNA: GGGAGUUCUACAGUCCGACGAUCUCACCCUCCCAUGAUGCGCAGUGUUCAGAAAGCUGGUAAGUCCCCGGGAUUUCCAGAAGCCGCCUGCAGAAGAAGGUAAGUUUGAAAGCCACUCCAGGGGUCCUGAUGCUGUCAUGCUCACAACAGAGGAUUGAGCAUCA
# B2: chr1:233671823:233671924:+|3pUTR|ENSG00000135750|msi1|total|mutant (ssRNA)
# RNA: GGGAGUUCUACAGUCCGACGAUCUGCUGCUGUGGUCCGAAGCAGAUUUUAUACUUUUAACUGGAAACUUUGGGGUUUGCAUUCCGAUCAUUCCGCUGAUGGCUAAACCGCAAAAUUUAUAUUCCGAAGCAAAAAAAAAAAGCACAACAGAGGAUUGAGCAUCA
# B3: chr3:133826890:133826991:-|3pUTR|ENSG00000154917|unk|total|mutant (ssRNA)
# RNA: GGGAGUUCUACAGUCCGACGAUCUUUGAACGUGUUUCAGAUGUCAUGUGUUCCGUUUUUAUAUGUGUGUACAUAAUUAUAUACCGAGACCGACUUGUGUAUACACCUUCCACAAACACAUCCUCACGGAGAUACAUGUGCUCACAACAGAGGAUUGAGCAUCA
# B4: chr4:140153917:140154018:-|5pUTR|ENSG00000196782|msi1|FALSE|bound_elsewhere (ssRNA)
# RNA: GGGAGUUCUACAGUCCGACGAUCUUUGCAGUCGCCUCGGACUGUCCAUGUGUUUACUUCCCCCAGCCCGAGGAUUCGAUAUCUAGGUUCCUGUGAAAUGCAACUGAGCAGCCAAAGUACUUUGAGAACACGGGGCGGCAUAAACAACAGAGGAUUGAGCAUCA
# B5: ENSG00000070961:be:win_2801|CDS|ENSG00000070961|bound_else_gene|NA|bound_elsewhere_windowed (ssRNA)
# RNA: GGGAGUUCUACAGUCCGACGAUCGUCAUGCAUUCUAUCAACUUGUAGUAGUCUUUACACUCUUAUUUGCUGGAGAAAAGUUUUUUGACAUUGAUAGUGGAAGAAAUGCUCCUUUGCAUGCUCCUCCUUCAGAACAUUAUACUACAACAGAGGAUUGAGCAUCA
# B6: chr10:122937732:122937852:-|CDS|ENSG00000119965|unk|total|mutant (ssRNA)
# RNA: GGGAGUUCUACAGUCCGACGAUCGUAAGUGACAACUCAAAUAUACCCAACUCCGAGUUGCUGCCUUUUCUCCAGAAUUUAUGCCGUCAAGUUAAUCAUCUCCAUGUGGGAAAUAAGACCGAGUGUCAGGAAAACAUCACCAAGCAACAGAGGAUUGAGCAUCA
# B7: chr4:168927217:168927233:+|3pUTR|ENSG00000129116|msi1_unk|FALSE|overlapping (ssRNA)
# RNA: GGGAGUUCUACAGUCCGACGAUCAACCACCCAAAUGACCAAGGCAUAUAUAGUAUUUGGAGGAAUCAGGGGUUUGGAAGGAGUAGGGAGGAGAAUGAAGGAAAAUGCAACCAGCAUGAUUAUAGUGUGUUCAUUUAGAUAAAACAACAGAGGAUUGAGCAUCA
# B8: chr7:123541454:123541562:-|3pUTR|ENSG00000128609|unk|total|mutant (ssRNA)
# RNA: GGGAGUUCUACAGUCCGACGAUCUCCACCGUGUCAUUUUAUUUCCGUCAUUAUUGAAUUAUACCAUUUACUCUGUUUUCUUACCGUCUUAAUUUUAUUAUAUUUUGUUGUUACUGUAUUAUAUUUGAAAACCUUCAAAUCCGACAACAGAGGAUUGAGCAUCA
# B9: chr1:20742972:20743075:-|3pUTR|ENSG00000127483|unk|FALSE|unique (ssRNA)
# RNA: GGGAGUUCUACAGUCCGACGAUCUAACCCUUUCUUAUUUGUAUUUGUUUUAGUAUUGUGAAGUUGUGUUAAAUAGUACUAGCUAGAAAUACAAAUUUCUGGUUAUCAUUUCUCUUCCCUGUGGCACUUGACAUUUUAAUUGUCCAACAGAGGAUUGAGCAUCA
# B10: chr19:57593639:57593745:+|3pUTR|ENSG00000171649|unk|FALSE|unique (ssRNA)
# RNA: GGGAGUUCUACAGUCCGACGAUCUGAACCUUCUUAUUUCUCUACAUUCUUGCCAUACUUGGUAUGGUUAGUCUUUUUAAUUUUAGUUGUUUUAAUAGCUGUAUAAUAGCAUCUGUCUGUGAUUUUAUUGCAUUUUUCUGGUAUCAACAGAGGAUUGAGCAUCA
# B11: chr1:228494639:228494729:+|3pUTR|ENSG00000168159|msi1_unk|total|mutant (ssRNA)
# RNA: GGGAGUUCUACAGUCCGACGAUCGCCAUCGUGUCUCAUCUUGCUGUUAUCUCCCGCUCUUUCCCUCCUCCCAUUUCCUUCCGCCGUUGAAUUUUGCAAAGCUUGCCGCAGCCGCUCAGUUGCCUGCAGCAUCCUUGUGUGCCGCAACAGAGGAUUGAGCAUCA
# B12: chr17:58090057:58090109:+|3pUTR|ENSG00000264364|msi1_unk|FALSE|overlapping (ssRNA)
# RNA: GGGAGUUCUACAGUCCGACGAUCGGGUAGGAUUAGCUUGAAUCUUUUUUUUCUUUACAUUUUUCUCCUGUCUGCUCCCUGCUUAGCCCUCAGUUUCCUCAUUCCUCUGGAGUUCUCUUAGAGCAGCCCCUGUUGUUAGUUGGCCAACAGAGGAUUGAGCAUCA
# B13: chr19:57593639:57593745:+|3pUTR|ENSG00000171649|unk|total|mutant (ssRNA)
# RNA: B10 RNA with U68C, A69C, U83C, A84C, U95C, A96C, U106C, A107C
# B14: chr10:30313878:30313980:-|CDS|ENSG00000107951|unk|total|mutant (ssRNA)
# RNA: GGGAGUUCUACAGUCCGACGAUCUGUUUUUAUAUUUAAGCCCUUCAUGUACUUACUCAUUUUUUCUUCUGUGUAAUAAUCUACCGGGAAGGGAGCAAAACAAACCUGAUUCUUCUCCUCUGUACAUUCAGAAUCCAUUUGAAACAACAGAGGAUUGAGCAUCA
# B15: chr1:228494639:228494729:+|3pUTR|ENSG00000168159|msi1_unk|FALSE|overlapping (ssRNA)
# RNA: GGGAGUUCUACAGUCCGACGAUCGCCAUCGUGUCUCAUCUUGCUGUUAUCUCUAGCUCUUUCCCUCCUCCCAUUUCCUUUAGUAGUUGAAUUUUGCAAAGCUUGUAGCAGUAGCUCAGUUGCCUGCAGCAUCCUUGUGUGUAGCAACAGAGGAUUGAGCAUCA
# B16: chr3:15254852:15254953:-|3pUTR|ENSG00000131370|msi1|total|mutant (ssRNA)
# RNA: GGGAGUUCUACAGUCCGACGAUCAAACUGUUAAUUCUGUCACAGCCUGUAUAUUUCCGUCAUUUGUAAAUCUCUUCAUACAACCGUGACUUCUUUUUUGACUGAUACAGUAUCUUAAUUACAAGGUUAUUUUGUACUUGUCUUCAACAGAGGAUUGAGCAUCA
# Target: MSI1 full-length (mouse, UniProt Q61474 1-362)
# Sequence (Q61474 whole entry): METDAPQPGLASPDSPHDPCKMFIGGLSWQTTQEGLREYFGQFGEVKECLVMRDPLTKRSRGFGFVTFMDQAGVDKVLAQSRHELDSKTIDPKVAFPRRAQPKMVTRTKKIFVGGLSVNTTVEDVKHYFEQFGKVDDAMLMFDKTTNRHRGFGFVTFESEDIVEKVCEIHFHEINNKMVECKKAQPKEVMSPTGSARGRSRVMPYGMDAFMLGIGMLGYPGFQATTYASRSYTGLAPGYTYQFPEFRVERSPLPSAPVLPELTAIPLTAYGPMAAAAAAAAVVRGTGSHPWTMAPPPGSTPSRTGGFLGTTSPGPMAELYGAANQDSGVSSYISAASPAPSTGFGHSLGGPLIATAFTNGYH
# Test: nsRBNS (natural sequence RNA bind-n-seq); RBNS binding buffer (assumed for nsRBNS): 25 mM Tris pH 7.5, 150 mM KCl, 3 mM MgCl2, 0.01% Triton X-100, 500 ug/ml BSA, 20 U/ml SUPERase-In, 4 C; UNK is unkempt and MSI1 is Musashi-1; names of the RNAs are library labels; protein concentration not given here; high values mean tight binding
row,Binder,binding signal [enrichment R]
1,B1,0.483
2,B2,0.297
3,B3,0.348
4,B4,0.362
5,B5,0.822
6,B6,0.448
7,B7,4.58
8,B8,37
9,B9,3.75
10,B10,19.1
11,B11,0.702
12,B12,4.46
13,B13,1.4
14,B14,0.482
15,B15,21.5
16,B16,0.393
